Legend:
PIK3CB = settings: Compound Concentration (nM):1000
PIK3CD = settings: Compound Concentration (nM):1000
PIK3CG = settings: Compound Concentration (nM):1000
PIK4CB = test system: T1, PIK4CB; settings: Compound Concentration (nM):1000
T1 construct: gene PI4KB

PIKFYVE = settings: Compound Concentration (nM):1000
PIM1 = settings: Compound Concentration (nM):1000
PIM2 = settings: Compound Concentration (nM):1000
PIM3 = settings: Compound Concentration (nM):1000
PIP5K1A = settings: Compound Concentration (nM):1000
PIP5K1C = settings: Compound Concentration (nM):1000
PIP5K2B = test system: T2, PIP5K2B; settings: Compound Concentration (nM):1000
T2 construct: gene PIP4K2B

PIP5K2C = test system: T3, PIP5K2C; settings: Compound Concentration (nM):1000
T3 construct: gene PIP4K2C

PKAC-alpha = test system: T4, PKAC-alpha; settings: Compound Concentration (nM):1000
T4 construct: gene PRKACA

PKAC-beta = test system: T5, PKAC-beta; settings: Compound Concentration (nM):1000
T5 construct: gene PRKACB

PKMYT1 = settings: Compound Concentration (nM):1000
PKN1 = settings: Compound Concentration (nM):1000
PKN2 = settings: Compound Concentration (nM):1000
PKNB(M.tuberculosis) = settings: 1 µM
PLK1 = settings: Compound Concentration (nM):1000
PLK2 = settings: Compound Concentration (nM):1000
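Further: KINOMEscan scanMAX binding as percent activity remaining versus control; lower means stronger binding.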

SMILES	Percent Control (PIK3CB) [%]	Percent Control (PIK3CD) [%]	Percent Control (PIK3CG) [%]	Percent Control (PIK4CB) [%]	Percent Control (PIKFYVE) [%]	Percent Control (PIM1) [%]	Percent Control (PIM2) [%]	Percent Control (PIM3) [%]	Percent Control (PIP5K1A) [%]	Percent Control (PIP5K1C) [%]	Percent Control (PIP5K2B) [%]	Percent Control (PIP5K2C) [%]	Percent Control (PKAC-alpha) [%]	Percent Control (PKAC-beta) [%]	Percent Control (PKMYT1) [%]	Percent Control (PKN1) [%]	Percent Control (PKN2) [%]	Percent Control (PKNB(M.tuberculosis)) [%]	Percent Control (PLK1) [%]	Percent Control (PLK2) [%]
Cl.O=S1CCN(Cc2ccc(-c3ccc4ncnc(Nc5ccc(OCc6ccccc6)c(F)c5)c4c3)o2)CC1 [GW576924A]	96	100	100	100	86	100	100	100	100	67	100	63	100	100	100	100	100	100	100	100
COc1cc(C)c(N(C)C(=O)CN(C)C)cc1Nc1nc(Nc2cccc(F)c2C(N)=O)c2cc[nH]c2n1 [GSK2219385]	100	75	100	85	97	90	92	86	100	100	100	92	100	100	78	89	88	63	81	100
CN(C)c1cc2c(Nc3ccc4c(cnn4Cc4ccccc4)c3)ncnc2cn1 [GW282974X]	89	70	96	100	100	91	93	90	100	100	100	100	100	95	73	90	88	68	71	100
NS(=O)(=O)c1ccc(Nc2ncc(-c3ccccc3)o2)cc1 [GW572399X]	100	100	100	71	100	100	100	100	100	74	100	29	100	100	100	100	100	76	100	86
O=C1Nc2ccc(C(=O)c3ccco3)cc2C1=Cc1cc(Cl)c(O)c(Cl)c1 [GW406108X]	100	79	47	0.8	88	32	61	9.9	88	43	95	65	100	100	100	83	63	90	49	27
COc1ccc2cc(-c3c(-c4ccncc4)nc(-c4ccc(S(C)(=O)=O)cc4C)n3C)ccc2c1 [SB-633825]	94	100	79	69	100	78	97	80	95	100	83	73	96	65	89	86	100	83	63	89
Cl.O=C(Nc1ccc(Oc2ccc3[nH]c(NC(=O)c4ccco4)nc3c2)cc1)Nc1cc(C(F)(F)F)ccc1F [GW683134A]	100	90	100	100	100	100	100	100	100	98	100	76	100	100	100	100	79	99	100	88
NS(=O)(=O)c1ccc(N/N=C2\C(=O)Nc3ccc(C(=O)NCCc4c[nH]cn4)cc32)cc1 [GW300660X]	100	100	95	100	100	32	100	32	100	0.7	100	48	100	100	100	100	80	92	100	75
CCS(=O)(=O)c1ccc(OC)c(Nc2ncc(-c3cccc(OC)c3)o2)c1 [GW580509X]	100	93	100	40	91	100	100	100	100	17	91	11	100	100	100	100	100	100	92	86
NS(=O)(=O)c1ccc(N/N=C2\C(=O)Nc3ccc(-c4cnco4)cc32)cc1 [GW276655]	98	88	83	75	100	45	96	56	26	55	69	100	88	94	95	100	87	78	77	83
CN(C)CCNC(=O)Nc1ccc(N(C)c2ccnc(Nc3ccc(CS(C)(=O)=O)cc3)n2)cc1.Cl [GW830900A]	84	76	91	11	100	100	100	97	23	86	33	3.7	100	100	100	83	64	94	86	100
COc1cc(N2CCN(C(C)C)CC2)ccc1Nc1nc(Nc2ccc(F)cc2C(=O)NC[C@@H](O)CO)c2cc[nH]c2n1 [GSK1392956A]	96	80	100	100	95	100	100	100	100	100	100	94	100	100	100	100	100	99	6.3	100
Cc1cc(O)cc(C)c1/C=C/c1cncc(C(N)=O)c1 [GW435821X]	100	81	100	100	100	100	100	100	100	67	100	84	100	100	74	100	65	99	100	93
Cl.c1ccc(Cc2nc3ccc(Nc4ncnc5ccccc45)cc3[nH]2)cc1 [GR269666A]	100	98	100	100	100	100	100	100	100	86	100	71	100	100	100	92	100	100	80	100
COc1ccc2[nH]c3c4[nH]c5ccc(OC)cc5c4c4c(c3c2c1)C(=O)NC4=O [GW296115X]	88	64	87	100	0	46	0.5	2.6	100	81	100	28	87	89	97	42	52	67	90	95
CN1CCN(C(=O)c2ccc(NC(=O)Nc3ccc(N(C)c4ccnc(Nc5ccc(CS(C)(=O)=O)cc5)n4)cc3)cc2)CC1.Cl [GW830263A]	100	100	93	97	100	100	100	100	9.3	97	17	0.9	100	100	96	70	100	87	100	100
O=C(Nc1n[nH]c2nc(-c3ccc(O)cc3)c(Br)cc12)C1CC1 [SB-725317]	100	75	100	100	99	23	0.4	9.3	100	59	100	91	100	100	100	89	100	31	100	83
CCn1c(-c2nonc2N)nc2c(C#CC(C)(C)O)nc(OCCNC)cc21.Cl [GSK949675]	91	82	73	100	20	100	56	100	79	0	100	78	21	16	100	9.3	100	0.7	100	100
COc1cc(C=NNc2ncnc3c2cnn3-c2ccccc2)ccc1O [GW513184X]	100	76	22	34	4.9	100	100	100	29	51	59	1.4	100	100	100	81	100	86	100	37
COc1ccc(COc2ccc(Cc3cnc(N)nc3N)cc2OC)cc1 [GW632580X]	93	100	77	100	100	100	91	100	94	100	100	100	91	100	100	82	100	69	100	100
